# Source: article PMC8384837, “Expanding the binding specificity for RNA recognition by a PUF domain”
# Columns and labels:
# Assay in all cases: yeast three-hybrid, YBZ-1, SC-Leu-His + 0.5 mM 3-AT, 4 days
# Conditions in all cases: tags: N-Gal4 AD-HA kept; label: inside an RPR1-promoter hybrid RNA with tandem MS2 sites; ssRNA
# PUM1 PUF domain R1-TLF = PUM1 PUF domain R1-TLF (Homo sapiens, UniProt Q14671 828-1176, S863T;R864L;Q867F)
# How it was run: (§1)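 Repeat regions from input (SC-Leu) and selection (SC-Leu-His + 0.5 mM 3-AT) plates were PCR-amplified and Illumina-sequenced after four days of growth. The cells were strain YBZ-1 with a LexA–MS2 coat fusion and a HIS3 reporter, co-expressing Pumilio-1 PUF domain libraries and matching RNA elements from a centromeric plasmid. The interaction score is the log change in variant frequency from input to selection, taken in log2 with a pseudocount of 1 for absent variants.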
# PUM1 PUF domain R1-RIS = PUM1 PUF domain R1-RIS (Homo sapiens, UniProt Q14671 828-1176, S863R;R864I;Q867S)
# How it was run: as §1
# PUM1 PUF domain R1-SLR = PUM1 PUF domain R1-SLR (Homo sapiens, UniProt Q14671 828-1176, R864L;Q867R)
# How it was run: as §1
# PUM1 PUF domain R3-TRF = PUM1 PUF domain R3-TRF (Homo sapiens, UniProt Q14671 828-1176, C935T;Q939F)
# How it was run: as §1
# PUM1 PUF domain R3-GPT = PUM1 PUF domain R3-GPT (Homo sapiens, UniProt Q14671 828-1176, C935G;R936P;Q939T)
# How it was run: as §1
# PUM1 PUF domain R3-LWT = PUM1 PUF domain R3-LWT (Homo sapiens, UniProt Q14671 828-1176, C935L;R936W;Q939T)
# How it was run: as §1
# PUM1 PUF domain R3-EWE = PUM1 PUF domain R3-EWE (Homo sapiens, UniProt Q14671 828-1176, C935E;R936W;Q939E)
# How it was run: as §1
# PUM1 PUF domain R5-DRQ = PUM1 PUF domain R5-DRQ (Homo sapiens, UniProt Q14671 828-1176, C1007D)
# How it was run: as §1
# PUM1 PUF domain R5-KRP = PUM1 PUF domain R5-KRP (Homo sapiens, UniProt Q14671 828-1176, C1007K;Q1011P)
# How it was run: as §1
# PUM1 PUF domain R5-RFD = PUM1 PUF domain R5-RFD (Homo sapiens, UniProt Q14671 828-1176, C1007R;R1008F;Q1011D)
# How it was run: as §1
# PUM1 PUF domain R8-RGR = PUM1 PUF domain R8-RGR (Homo sapiens, UniProt Q14671 828-1176, N1122R;Y1123G;Q1126R)
# How it was run: as §1
# PUM1 PUF domain R5-RQC = PUM1 PUF domain R5-RQC (Homo sapiens, UniProt Q14671 828-1176, C1007R;R1008Q;Q1011C)
# How it was run: as §1
# PUM1 PUF domain R4-CRS = PUM1 PUF domain R4-CRS (Homo sapiens, UniProt Q14671 828-1176, N971C;H972R;Q975S)
# How it was run: as §1
# PUM1 PUF domain R5-CTR = PUM1 PUF domain R5-CTR (Homo sapiens, UniProt Q14671 828-1176, R1008T;Q1011R)
# How it was run: as §1
# PUM1 PUF domain R3-IYL = PUM1 PUF domain R3-IYL (Homo sapiens, UniProt Q14671 828-1176, C935I;R936Y;Q939L)
# How it was run: as §1
# PUM1 PUF domain R4-SML = PUM1 PUF domain R4-SML (Homo sapiens, UniProt Q14671 828-1176, N971S;H972M;Q975L)
# How it was run: as §1
# PUM1 PUF domain R5-EFR = PUM1 PUF domain R5-EFR (Homo sapiens, UniProt Q14671 828-1176, C1007E;R1008F;Q1011R)
# How it was run: as §1
# PUM1 PUF domain R7-KRG = PUM1 PUF domain R7-KRG (Homo sapiens, UniProt Q14671 828-1176, S1079K;N1080R;E1083G)
# How it was run: as §1
# PUM1 PUF domain R5-RFD, sequence (Q14671 828-1176 C1007R/R1008F/Q1011D): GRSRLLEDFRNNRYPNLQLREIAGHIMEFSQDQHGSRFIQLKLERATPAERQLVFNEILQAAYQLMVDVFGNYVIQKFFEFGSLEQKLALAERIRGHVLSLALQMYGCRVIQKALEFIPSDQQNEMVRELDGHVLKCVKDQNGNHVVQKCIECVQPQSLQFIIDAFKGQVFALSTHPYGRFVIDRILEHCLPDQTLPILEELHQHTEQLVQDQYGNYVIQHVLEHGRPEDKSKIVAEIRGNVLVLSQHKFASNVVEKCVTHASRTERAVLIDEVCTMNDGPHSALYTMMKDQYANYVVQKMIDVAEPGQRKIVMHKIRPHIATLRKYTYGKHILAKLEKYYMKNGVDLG
# PUM1 PUF domain R5-RQC, sequence (Q14671 828-1176 C1007R/R1008Q/Q1011C): as the sequence (Q14671 828-1176 C1007R/R1008F/Q1011D) above, with F181Q, D184C counted along it
# PUM1 PUF domain R5-KRP, sequence (Q14671 828-1176 C1007K/Q1011P): as the sequence (Q14671 828-1176 C1007R/R1008F/Q1011D) above, with R180K, F181R, D184P counted along it
# PUM1 PUF domain R5-DRQ, sequence (Q14671 828-1176 C1007D): as the sequence (Q14671 828-1176 C1007R/R1008F/Q1011D) above, with R180D, F181R, D184Q counted along it
# PUM1 PUF domain R5-CTR, sequence (Q14671 828-1176 R1008T/Q1011R): as the sequence (Q14671 828-1176 C1007R/R1008F/Q1011D) above, with R180C, F181T, D184R counted along it
# PUM1 PUF domain R1-TLF, sequence (Q14671 828-1176 S863T/R864L/Q867F): as the sequence (Q14671 828-1176 C1007R/R1008F/Q1011D) above, with S36T, R37L, Q40F, R180C, F181R, D184Q counted along it
# PUM1 PUF domain R4-CRS, sequence (Q14671 828-1176 N971C/H972R/Q975S): as the sequence (Q14671 828-1176 C1007R/R1008F/Q1011D) above, with N144C, H145R, Q148S, R180C, F181R, D184Q counted along it
# PUM1 PUF domain R8-RGR, sequence (Q14671 828-1176 N1122R/Y1123G/Q1126R): as the sequence (Q14671 828-1176 C1007R/R1008F/Q1011D) above, with R180C, F181R, D184Q, N295R, Y296G, Q299R counted along it
# PUM1 PUF domain R1-RIS, sequence (Q14671 828-1176 S863R/R864I/Q867S): as the sequence (Q14671 828-1176 C1007R/R1008F/Q1011D) above, with S36R, R37I, Q40S, R180C, F181R, D184Q counted along it
sequence,measurement,setting,value
GGCUAGAACUAGUGGAUCCCCCGGCGCCCGGCGGCUCGAGCCCGGGUAAGUGUAAAUUGUCUGCAUGCCGCCGGGCGCCAUGCCUGCAGGUCGACUCUAGAAAACAUG,binding signal,PUM1 PUF domain R1-TLF,4.45 log2 enrichment (interaction score)
same,binding signal,PUM1 PUF domain R1-RIS,3.81 log2 enrichment (interaction score)
same,binding signal,PUM1 PUF domain R1-SLR,0.57 log2 enrichment (interaction score)
GGCUAGAACUAGUGGAUCCCCCGGCGCCCGGCGGCUCGAGCCCGGGUAAGUGUAAUUAGUCUGCAUGCCGCCGGGCGCCAUGCCUGCAGGUCGACUCUAGAAAACAUG,binding signal,PUM1 PUF domain R3-TRF,0.63 log2 enrichment (interaction score)
same,binding signal,PUM1 PUF domain R3-GPT,2.69 log2 enrichment (interaction score)
same,binding signal,PUM1 PUF domain R3-LWT,4.05 log2 enrichment (interaction score)
same,binding signal,PUM1 PUF domain R3-EWE,4.69 log2 enrichment (interaction score)
GGCUAGAACUAGUGGAUCCCCCGGCGCCCGGCGGCUCGAGCCCGGGUAAGUGUGAAUAGUCUGCAUGCCGCCGGGCGCCAUGCCUGCAGGUCGACUCUAGAAAACAUG,binding signal,PUM1 PUF domain R5-DRQ,3.23 log2 enrichment (interaction score)
same,binding signal,PUM1 PUF domain R5-KRP,0.17 log2 enrichment (interaction score)
same,binding signal,PUM1 PUF domain R5-RFD,2.73 log2 enrichment (interaction score)
GGCUAGAACUAGUGGAUCCCCCGGCGCCCGGCGGCUCGAGCCCGGGUAAGUGUAAAUAGUCUGCAUGCCGCCGGGCGCCAUGCCUGCAGGUCGACUCUAGAAAACAUG,binding signal,PUM1 PUF domain R8-RGR,1.23 log2 enrichment (interaction score)
same,binding signal,PUM1 PUF domain R5-RQC,1.84 log2 enrichment (interaction score)
same,binding signal,PUM1 PUF domain R4-CRS,2.69 log2 enrichment (interaction score)
same,binding signal,PUM1 PUF domain R5-CTR,1.1 log2 enrichment (interaction score)
same,binding signal,PUM1 PUF domain R5-RFD,2.18 log2 enrichment (interaction score)
same,binding signal,PUM1 PUF domain R3-TRF,4.8 log2 enrichment (interaction score)
same,binding signal,PUM1 PUF domain R3-GPT,2.91 log2 enrichment (interaction score)
same,binding signal,PUM1 PUF domain R3-IYL,4.44 log2 enrichment (interaction score)
same,binding signal,PUM1 PUF domain R4-SML,3.12 log2 enrichment (interaction score)
same,binding signal,PUM1 PUF domain R5-EFR,3.42 log2 enrichment (interaction score)
same,binding signal,PUM1 PUF domain R3-LWT,3.77 log2 enrichment (interaction score)
GGCUAGAACUAGUGGAUCCCCCGGCGCCCGGCGGCUCGAGCCCGGGUAAGUGUCAAUAGUCUGCAUGCCGCCGGGCGCCAUGCCUGCAGGUCGACUCUAGAAAACAUG,binding signal,PUM1 PUF domain R5-DRQ,3.34 log2 enrichment (interaction score)
same,binding signal,PUM1 PUF domain R5-RQC,4.74 log2 enrichment (interaction score)
same,binding signal,PUM1 PUF domain R5-KRP,2.24 log2 enrichment (interaction score)
same,binding signal,PUM1 PUF domain R5-CTR,4.38 log2 enrichment (interaction score)
same,binding signal,PUM1 PUF domain R5-RFD,4.17 log2 enrichment (interaction score)
same,binding signal,PUM1 PUF domain R5-EFR,1.31 log2 enrichment (interaction score)
GGCUAGAACUAGUGGAUCCCCCGGCGCCCGGCGGCUCGAGCCCGGGUAAGUCUAAAUAGUCUGCAUGCCGCCGGGCGCCAUGCCUGCAGGUCGACUCUAGAAAACAUG,binding signal,PUM1 PUF domain R7-KRG,2.64 log2 enrichment (interaction score)
GGCUAGAACUAGUGGAUCCCCCGGCGCCCGGCGGCUCGAGCCCGGGUAAGUGUAAAUCGUCUGCAUGCCGCCGGGCGCCAUGCCUGCAGGUCGACUCUAGAAAACAUG,binding signal,PUM1 PUF domain R1-SLR,3.37 log2 enrichment (interaction score)
